We go through nine compounds from PubChem BioAssay.

Inconclusive results are not listed. Activity calls are given as the source filed them.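 How the source made its calls, unless noted: active means viability at or below 30% in both replicate assays; inconclusive means viability at or below 30% in just one of the two assays; inactive means the rest.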

Assay [1] in a line: reducers of endogenous Her2 protein level, primary screen, SKBR3 breast tumor cells, AlphaScreen, ATP viability (AID 461;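 active means Her2 level under about 52% in both replicate screens, with viability over 70% of control, limit read from the data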;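 on Her2 level: lower value means less Her2 protein in the cells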;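 on viability: percent of carrier control wells set as 100% viability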). To be noted: 18-24 h, measured here: SKBR3 viability, ATP luminescence, at 10 µM. (In Alpha technology, singlet oxygen from a donor bead excites a nearby acceptor bead.)
The target in assay [2] is Receptor tyrosine-protein kinase erbB-2 (Homo sapiens) (UniProt P04626). The description is as above. To be noted: 18-24 h, at 10 µM, stronger effect = lower value.
Assay [3] is described as follows: SK-BR-3 cell growth inhibitors, pilot screen, 24 h, human (AID 572;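 active means viability at or below 10% of carrier control in both of two separate runs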;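 further: compound exposure lasted between 18 and 24 h rather than exactly 24 h; 100% = carrier-treated control wells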). The conditions noted are these: SK-BR-3 viability, CellTiter-Glo luminescence, at 10 µM, stronger effect = lower value.
The nature of assay [4]: HUVEC growth inhibition – cell-based, human, primary screen (AID 575).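 Further: 100% = median of untreated cell wells with 0.1% DMSO on each plate.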 To be noted: HUVEC proliferation, CellTiter-Glo luminescence, 72 h; at 10 µM; stronger effect = lower value.
The nature of assay [5]: growth inhibitors of H69AR lung tumor, primary screen, human, duplicate replicates (AID 580;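 active means viability at or under a set limit in both replicates, limit being median viability minus 3 SD, cut at about 48% in these data, passing the limit was not always enough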;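 further: 100% = mean luminescence of untreated wells and 0% = no signal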). The conditions noted are these: H69AR lung tumor cells viability, ATP luminescence, 72 h; at 10 µM; stronger effect = lower value.
Assay [6] can be described thus: reversal of MRP1-mediated doxorubicin resistance, pilot screen, H69AR cells, doxorubicin co-treatment (AID 601;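 active means viability loss from added drug above about 55%, and viability with drug at most 40%, in both replicates, limit read from the data, passing the limit was not always enough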). The conditions noted are these: CellTiter-Glo, 72 h, at 10 µM; for differential viability (reversal): stronger effect = higher value.
A short description of assay [7]: 384-well plate pilot, post-Golgi transport modulator project, inhibition of yeast transport mutant growth (AID 636; in the data active means inhibition above about 31%). To be noted: absorbance 615 nm, about 18 h, stronger effect = higher value.
Assay [8] is described as follows: growth suppression of yeast trafficking mutant, preliminary HTS, modulators of trafficking downstream of Golgi apparatus project, 1536-format plate, OD 615 nm (AID 637; in the data active means inhibition above about 30%). The conditions noted are these: yeast transport mutant growth, absorbance 615 nm, 18 h; stronger effect = higher value.
Assay [9] is described as follows: OD615 S. cerevisiae growth inhibition, permissive medium, pilot counter-assay, permissive growth control for S. cerevisiae lifespan shortening project (AID 705;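 active means growth inhibition above 25% in both replicates, a cutoff set 3 SD above the mean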). To be noted: OD615, 24 h, at 10 µM, stronger effect = higher value.
Assay [10] is described as follows: Restrictive medium S. cerevisiae growth inhibition, OD615, pilot screen of yeast lifespan reduction project, restrictive growth control (AID 706;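 active means growth inhibition above a set limit, 3 SD over mean compound inhibition, in both replicates, cut at about 43% in these data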;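 further: modified DeaD lifespan yeast strain shifted to restrictive glucose medium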). To be noted: OD615, 48 h, at 10 µM, stronger effect = higher value.
Assay [11] in a line: viability gain of MRP-1-high H69AR cells under doxorubicin, pilot screen, MRP-1 activator project, CellTiter-Glo, duplicate (AID 807;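 active means viability increase at or above a cutoff of the median across tested compounds plus 3 SD, cut at about 8.5% in these data, passing the limit was not always enough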;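 further: compound pretreatment 18-22 h then 72 h combined with doxorubicin; 0% = doxorubicin alone and 100% = vehicle without doxorubicin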). To be noted: H69AR viability with doxorubicin, CellTiter-Glo luminescence; at 10 µM; stronger effect = higher value. (In general: Cellular ATP, detected with luciferase, serves as a proxy for viable cell number.)
Assay [12] is described as follows: growth suppression of beta-catenin knockout HCT116, pilot screen, human colon tumor cells (AID 823;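 active means cell viability at or below a set limit in both duplicate runs, the limit being the all-compound median minus 4 SD, cut at about 23% in these data, passing the limit was not always enough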;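 further: 0% = wells killed by 20 µM Hyamine and 100% = untreated DMSO cell wells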). The conditions noted are these: CellTiter-Glo, 60 h, at 10 µM, stronger effect = lower value.
A short description of assay [13]: growth suppression of PTEN-deleted HCT116, pilot screen, cell-based, HCT116 clonal line, CellTiter-Glo (AID 824;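 active means viability at or below 27.92% in each of two runs, the all-compound median minus 4 SD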;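 further: 0% = 20 µM Hyamine control and 100% = vehicle cell control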). To be noted: 60 h, at 10 µM, stronger effect = lower value.
The nature of assay [14]: inhibitors of the yeast RAM network, pilot screen, dse1pr::URA3 reporter, 5-FOA selection (AID 869;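 active means inhibition over a set limit, the all-compound mean plus 3 SD, in both replicate runs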;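 further: 0% = DMSO wells with no growth and 100% = 10 µM 1-NA-PP1 with full growth; RAM network block rescues cells from 5-FOA so hits raise OD615 growth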). To be noted: S. cerevisiae dse1pr::URA3 5-FOA growth, OD615, 2 d; at 10 µM; stronger effect = higher value; strain carries analog-sensitive mutant Cbk1 kinase.
Assay [15] can be described thus: RAM signaling pathway blockade in yeast – S. cerevisiae, Pdr1DBD-CYC8 efflux-inhibited sensitized strain, primary screen (AID 1298;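 active means RAM network inhibition above 8.4% in each of two replicates, 3 SD over the compound average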;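 further: 0% = DMSO untreated cells without growth and 100% = 10 µM 1-NA-PP1 full growth; higher means more yeast growth rescued from 5-FOA killing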). The conditions noted are these: S. cerevisiae cbk1-as DSE1-URA3 strain, 5-FOA growth OD615, 2 d; at 50 µM; stronger effect = higher value.
Setting [16] is: H69AR cells + 2 uM doxorubicin, measured here: viability with 2 uM doxorubicin, stronger effect = lower value.
[17] abbreviates: H69AR cells, compound alone cytotoxicity.

Receptor tyrosine-protein kinase erbB-2 (Homo sapiens), sequence (P04626 whole entry, looked up): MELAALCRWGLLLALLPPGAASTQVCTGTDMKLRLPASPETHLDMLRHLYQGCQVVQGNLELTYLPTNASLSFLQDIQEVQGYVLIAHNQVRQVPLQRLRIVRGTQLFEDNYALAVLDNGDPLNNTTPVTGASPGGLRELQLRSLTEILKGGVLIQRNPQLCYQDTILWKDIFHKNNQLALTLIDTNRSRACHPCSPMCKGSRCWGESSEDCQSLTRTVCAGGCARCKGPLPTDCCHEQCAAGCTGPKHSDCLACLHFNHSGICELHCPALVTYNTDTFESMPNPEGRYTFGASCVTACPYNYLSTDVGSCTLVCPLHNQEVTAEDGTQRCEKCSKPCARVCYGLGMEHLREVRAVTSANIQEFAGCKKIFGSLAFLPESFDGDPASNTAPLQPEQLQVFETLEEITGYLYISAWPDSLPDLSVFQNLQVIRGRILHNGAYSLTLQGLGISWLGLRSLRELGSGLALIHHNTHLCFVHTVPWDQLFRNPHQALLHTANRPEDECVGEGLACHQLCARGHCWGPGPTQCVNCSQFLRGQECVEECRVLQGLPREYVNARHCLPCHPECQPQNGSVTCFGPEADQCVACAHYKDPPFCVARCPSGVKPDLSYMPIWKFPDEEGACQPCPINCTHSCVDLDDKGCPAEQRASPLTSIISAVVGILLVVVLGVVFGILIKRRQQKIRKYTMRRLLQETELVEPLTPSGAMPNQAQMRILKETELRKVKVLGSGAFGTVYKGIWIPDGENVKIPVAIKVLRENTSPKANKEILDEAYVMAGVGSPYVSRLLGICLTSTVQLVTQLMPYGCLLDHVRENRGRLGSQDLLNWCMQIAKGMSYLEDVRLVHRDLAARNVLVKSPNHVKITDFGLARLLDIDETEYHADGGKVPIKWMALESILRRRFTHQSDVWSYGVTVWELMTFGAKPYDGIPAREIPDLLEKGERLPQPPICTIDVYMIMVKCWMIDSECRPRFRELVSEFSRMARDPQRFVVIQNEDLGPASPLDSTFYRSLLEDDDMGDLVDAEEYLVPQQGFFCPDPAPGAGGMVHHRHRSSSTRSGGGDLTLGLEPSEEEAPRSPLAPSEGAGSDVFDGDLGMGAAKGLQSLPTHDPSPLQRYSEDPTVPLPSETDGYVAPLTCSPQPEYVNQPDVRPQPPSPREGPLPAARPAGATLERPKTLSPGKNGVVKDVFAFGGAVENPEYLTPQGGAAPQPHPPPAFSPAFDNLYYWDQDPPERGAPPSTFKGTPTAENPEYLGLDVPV

What is called viability is a read-out of living cells in per cent, often relative to untreated cells. In general, inhibition refers to the relative decrease from the control value, in per cent. For the compound `Cc1c(NC(=O)c2ccc(CN3CCc4ccccc4C3)cc2)c(=O)n(-c2ccccc2)n1C`, the viability was 95% in assay [1]; 95% (inactive) in assay [3]; 94.3% (inactive) in assay [4]; 98.8% (inactive) in assay [5]; 94.3% in [6] (setting [16]); 98.8% in assay [6] (setting [17]). Also, the viability in assay [12] was 79.6% (inactive); in assay [13], 84.4% (inactive). In addition, the Her2 level in assay [2] is 109% (inactive). In addition, the differential viability (reversal) in [6] (H69AR cells + 2 uM doxorubicin) is 4.51% (inactive). Also, the figures for the inhibition in [7], in assay [8] and in assay [14] were -5.64% (inactive), -4.83% (inactive) and 0.845% (inactive), respectively. Besides, the growth inhibition in assay [9] is -4.14% (inactive); in [10], -6.79% (inactive). The viability increase in assay [11] is 0.51% (inactive). For the same compound, the RAM network inhibition in [15] is 5.97% (inactive).

Take `COc1ccccc1S(=O)(=O)Cc1ccc(C(=O)N2CCN(c3ccccn3)CC2)o1`: the viability is 101% in assay [1]; 101% (inactive) in assay [3]; 87.8% (inactive) in assay [4]; 88.9% (inactive) in [5]; 82.1% in assay [6] (setting [16]); 88.9% in assay [6] (setting [17]). In addition, the viability was 92.8% (inactive) in [12] and 85.1% (inactive) in assay [13]. In [2], the Her2 level was 84.5% (inactive). Also, the differential viability (reversal) in [6] (H69AR cells + 2 uM doxorubicin) was 6.81% (inactive). In addition, the inhibition was -3.47% (inactive) in assay [7], -1.97% (inactive) in [8] and 0.76% (inactive) in assay [14]. Moreover, the growth inhibition in assay [9] was -6.28% (inactive); in [10], -10.3% (inactive). Further, the viability increase in assay [11] is -1.97% (inactive). In addition, in assay [15], the RAM network inhibition was 0.78% (inactive).

For the compound `CC(C)c1nccn1S(=O)(=O)c1cc(Cl)ccc1Cl`, the viability was 104% in assay [1]; 104% (inactive) in [3]; 92.2% (inactive) in assay [4]; 90.3% (inactive) in [5]; 86.3% in assay [6] (setting [16]); 90.3% in [6] (setting [17]). The figures for the viability in assay [12] and in [13] were 103% (inactive) and 97.2% (inactive), respectively. The Her2 level in [2] is 112% (inactive). The differential viability (reversal) in assay [6] (H69AR cells + 2 uM doxorubicin) was 3.94% (inactive). Moreover, the inhibition is -4.03% (inactive) in assay [7], -3.83% (inactive) in assay [8] and 1.64% (inactive) in assay [14]. The values for the growth inhibition in assay [9] and in [10] were -4.57% (inactive) and -1% (inactive), respectively. For the same compound, the viability increase in assay [11] was 0% (inactive). Besides, the RAM network inhibition in [15] is 4.6% (inactive).

As for `COc1ccc(OCC(=O)N2CC3(C)CC2CC(C)(C)C3)cc1` (stereo not drawn), the viability in [1] is 96%; in [3], 96% (inactive); in assay [4], 108% (inactive); in [5] it was 99.8% (inactive); in assay [6] (setting [16]), 82.8%; in [6] (setting [17]) it was 99.8%. Besides, the viability was 97.9% (inactive) in assay [12] and 92% (inactive) in [13]. In assay [2], the Her2 level was 84% (inactive). For the same compound, the differential viability (reversal) in assay [6] (H69AR cells + 2 uM doxorubicin) is 17% (inactive). The inhibition was -3.2% (inactive) in assay [7], -2.9% (inactive) in assay [8] and 1.06% (inactive) in assay [14]. Besides, the growth inhibition in assay [9] is -9.87% (inactive); in assay [10] it was -0.89% (inactive). The viability increase in assay [11] is 0.69% (inactive). For the same compound, the RAM network inhibition in assay [15] is 1.07% (inactive).

In the case of `CC(Oc1ccc2oc(-c3ccccc3)c(C(=O)O)c2c1)C(=O)O` (stereo not drawn), the viability in [1] was 95.5%; in assay [3], 95.5% (inactive); in assay [4], 103% (inactive); in [5], 103% (inactive); in [6] (setting [16]) it was 96.3%; in assay [6] (setting [17]), 103%. Moreover, the results for the viability in assay [12] and in [13] were 99.3% (inactive) and 102% (inactive), respectively. The Her2 level in [2] is 77.5% (inactive). Moreover, the differential viability (reversal) in [6] (H69AR cells + 2 uM doxorubicin) was 6.43% (inactive). In addition, the inhibition is -4.86% (inactive) in [7], -6% (inactive) in assay [8] and 1.73% (inactive) in [14]. Further, the growth inhibition is -7.27% (inactive) in [9] and 2.06% (inactive) in assay [10]. For the same compound, in [11], the viability increase is -1.56% (inactive). Moreover, the RAM network inhibition in [15] is 4.67% (inactive).

Take `CC1(C)CC(=O)c2cnc(NC(=O)CCc3ccccc3)nc2C1`: the viability was 93% in assay [1]; 93% (inactive) in assay [3]; 112% (inactive) in assay [4]; 90.2% (inactive) in assay [5]; 89.2% in assay [6] (setting [16]); 90.2% in assay [6] (setting [17]). For the same compound, the viability in assay [12] was 97.6% (inactive); in [13], 101% (inactive). Moreover, the Her2 level in assay [2] was 82% (inactive). Also, the differential viability (reversal) in assay [6] (H69AR cells + 2 uM doxorubicin) is 0.98% (inactive). Besides, the inhibition in assay [7] was -0.65% (inactive); in assay [8] it was -4.5% (inactive); in [14], 1.27% (inactive). For the same compound, the growth inhibition was -7.5% (inactive) in assay [9] and -11.6% (inactive) in [10]. Also, the viability increase in assay [11] is 1.81% (inactive). In assay [15], the RAM network inhibition is 6.48% (inactive).

With `COCCCN1C(=O)C(=O)/C(=C(/O)c2ccc(OCC(C)C)cc2C)C1c1cccnc1` (stereo not drawn), the viability is 109% in assay [1]; 109% (inactive) in assay [3]; 104% (inactive) in assay [4]; 98.1% (inactive) in assay [5]; 96.6% in assay [6] (setting [16]); 98.1% in assay [6] (setting [17]). In addition, the viability in [12] was 106% (inactive); in assay [13] it was 95.6% (inactive). Moreover, the Her2 level in assay [2] is 110% (inactive). Moreover, in assay [6] (H69AR cells + 2 uM doxorubicin), the differential viability (reversal) is 1.47% (inactive). In addition, the inhibition in assay [7] was -2.21% (inactive); in [8], -2.67% (inactive); in [14], 0.48% (inactive). Moreover, the growth inhibition in assay [9] is -1.21% (inactive); in [10], 15.7% (inactive). In assay [11], the viability increase is 0.13% (inactive). In addition, the RAM network inhibition in assay [15] was 2.11% (inactive).

Turning to `Cc1ccccc1-n1c(Cn2c(=O)sc3ccccc32)nnc1SCC(=O)N1CCCC1`, the viability in assay [1] was 109%; in [3] it was 109% (inactive); in [4] it was 98% (inactive); in assay [5], 93.7% (inactive); in assay [6] (setting [16]) it was 81.1%; in [6] (setting [17]), 93.7%. Also, the results for the viability in [12] and in [13] were 98.6% (inactive) and 104% (inactive), respectively. Moreover, the Her2 level in [2] was 90.5% (inactive). The differential viability (reversal) in [6] (H69AR cells + 2 uM doxorubicin) is 12.6% (inactive). Further, the inhibition was -4% (inactive) in assay [7], 6.89% (inactive) in [8] and -0.765% (inactive) in assay [14]. For the same compound, the figures for the growth inhibition in assay [9] and in assay [10] were -2.21% (inactive) and 6.39% (inactive), respectively. Besides, the viability increase in [11] was -0.45% (inactive). In addition, in assay [15], the RAM network inhibition is 8.27% (inactive).

`CCOC(=O)C(C(=O)OCC)C(C)C#CCN1CCCCC1` (stereo not drawn): the viability in assay [1] is 91.5%; in assay [3], 91.5% (inactive); in assay [4] it was 87.2% (inactive); in [5], 90.4% (inactive); in [6] (setting [16]), 89.2%; in assay [6] (setting [17]), 90.4%. Further, the viability in [12] is 93.9% (inactive); in assay [13] it was 97% (inactive). In addition, the Her2 level in assay [2] is 116% (inactive). The differential viability (reversal) in assay [6] (H69AR cells + 2 uM doxorubicin) was 1.13% (inactive). Moreover, the inhibition in [7] is -3.08% (inactive); in assay [8] it was -5.5% (inactive); in assay [14] it was -0.12% (inactive). Further, the growth inhibition is -2.21% (inactive) in assay [9] and -1.49% (inactive) in [10]. In addition, in [11], the viability increase is -2.18% (inactive). Moreover, in assay [15], the RAM network inhibition was 7.5% (inactive).
